Assay results from PubChem BioAssay.
Values joined by “and” are separate entries in the source; they are usually repeats but may differ in a detail not shown here. Identical values can stand only once. Inconclusive results are not listed. The source holds several records for some structures; these can differ, active in one and inactive in another. Active and inactive are the calls of the source. Unless noted, no rule for the calls is given here.

Experiments:
[1] = yeast TOR pathway RPL19A-GFP modulators, primary screen, cell-based, S. cerevisiae, multiplex flow cytometry (AID 1862; in the data active = percent of DMSO control GFP below about 86%;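 also: lower values mimic rapamycin by blocking the RPL19A rise seen in DMSO cells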); settings: S. cerevisiae RPL19A-GFP strain, flow cytometry fluorescence, 3 h; at 10 µM; stronger effect = lower value
[2] = modulators of MEP2-GFP levels in yeast, primary screen, S. cerevisiae, multiplex flow cytometry (AID 1867;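 active = GFP response, as percent of the DMSO control, above the screen-wide mean plus 3 SD, about 139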;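 also: median GFP channel fluorescence of barcode-gated MEP2-GFP cells measured by flow cytometry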); settings: S. cerevisiae MEP2-GFP strain, 3 h, at 10 µM, stronger effect = higher value
[3] = modulators of CIT2-GFP expression in yeast, primary screen, S. cerevisiae, GFP fusion, multiplex flow cytometry (AID 1870;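 active = percent response above a set limit, the screen-wide mean plus 3 SD, cut at about 130% in these data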;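 also: barcoded CIT2-GFP strain pooled with four other GFP strains with rapamycin as positive control; median GFP fluorescence per well over plate mean of DMSO wells so 100% = DMSO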); settings: 3 h, at 10 µM, stronger effect = higher value
[4] = modulators of LAP4-GFP expression in yeast, primary screen, S. cerevisiae, multiplex flow cytometry (AID 1873;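 active = GFP signal, as percent of the solvent control, above the screen mean plus 3 SD, about 149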); settings: 3 h, at 10 µM, stronger effect = higher value
[5] = modulators of AGP1-GFP expression in yeast TOR pathway, primary screen, cell-based, multiplex flow cytometry, S. cerevisiae (AID 1887;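 active = GFP signal above the screen-wide mean plus 3 SD, that is over about 124.5% of the solvent control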;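 also: AGP1-GFP fusion strain of S. cerevisiae within a five-strain barcoded multiplex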); settings: 3 h, at 10 µM, stronger effect = higher value
[6] = inhibitors of CD8+ T cell-vesicle binding, pilot screen, LFA-1/ICAM-1 modulator project, MLPCN validation set, flow cytometry (AID 2523;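 active = response below a set limit, under 55% cells CD8-positive and vesicle-bound, and CD8 cells' 90th-percentile brightness under 279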;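 as to vesicle binding response: mean PE anti-B7-1 fluorescence of CD8+ cells relative to row control; 100% = QL9-loaded vesicles with DMSO vehicle in the same plate row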); settings: 2C mouse CD8+ T cells, at 7 µM, stronger effect = lower value; double positive events: measured here: CD8+/vesicle+ event percentage
[7] = target: Integrin beta-1 (Homo sapiens) + Integrin alpha-4 (Homo sapiens) (UniProt P13612+P05556); assay: inhibition of HUTS-21 binding to VLA-4, pilot screen, VLA-4 allosteric modulator project, U937 cells, HUTS-21 mAb, flow cytometry, validation set (AID 2674;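 active = inhibition above 50%, about 3 SD of the validation set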;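 also: antibody binding induced by the VLA-4 ligand LDV present at three times its Kd; 0% = LDV ligand with antibody and no compound and 100% = antibody without LDV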); settings: HUTS-21 LIBS mAb binding, at 6.7 µM, stronger effect = higher value
[8] = superoxide lowering in aged yeast cells, pilot screen, validation compound set (AID 2706;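 active = superoxide response below 65% of plate, a cut near 3 SD across the whole screen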;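 also: yeast exposed to compound for one week at 30 degrees C before staining; 100% = mean of all compound wells on the same plate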); settings: S. cerevisiae aging, superoxide DHE fluorescence; at 10 µM; stronger effect = lower value
[9] = target: Beta-adrenergic receptor kinase 1 (Homo sapiens) (UniProt P25098); assay: GRK2 binders displacing RNA aptamer, biochemical, validation, human GRK2, bead flow cytometry (AID 488806;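 active = aptamer binding inhibition above 30%, about 3 SD of noise from non-fluorescent compounds; inactive = inhibition at or below 30%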); settings: bead-bound GRK2, FAM-aptamer displacement, at 10 µM, stronger effect = higher value
[10] = target: Beta-2 adrenergic receptor (Homo sapiens) (UniProt P07550); assay: beta2AR agonists driving receptor internalization, pilot screen, cell-based, FAP fluorogen, flow cytometry, validation set (AID 504459;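 active = percent response above 42, roughly 3 SD of non-fluorescent test compounds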;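 also: agonist-driven loss of surface beta2AR via internalization measured by FAP dye flow cytometry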); settings: Am2.2-beta2AR cells, FAP surface receptor flow cytometry; at 10 µM; stronger effect = higher value
[11] = target: AP-2 complex subunit beta (Homo sapiens) (UniProt P63010); assay: inhibitors of arrestin peptide binding to AP2, pilot screen, biochemical, validation set, GST-AP2 beads, flow cytometry (AID 504541;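 active = inhibition above 54%, about 3 SD of non-fluorescent compounds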;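 also: AP2 carries R879A mutation and is captured from E. coli lysate; bead-bound FITC arrestin peptide fluorescence measuring arrestin peptide binding to AP2; 0% = DMSO wells and 100% = excess unlabeled arrestin peptide control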); settings: FITC arrestin peptide, at 10 µM, stronger effect = higher value
[12] = yeast V-ATPase proton transport modulators, S. cerevisiae, pHLuorin, HTS validation (AID 504600; in the data active = response above about 15%;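 also: plate controls were DMSO for no effect and reference compound for full effect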); settings: S. cerevisiae pHLuorin cytosolic pH, at 10 µM, stronger effect = higher value
[13] = tested on: anti-desmoglein-3 scFv antibody binding to human DSG3; assay: inhibitors of anti-DSG3 scFv binding to DSG3, pilot screen, biochemical, validation compound set, bead-based, flow cytometry (AID 588368;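 active = binding below the plate cutoff, the plate median minus 3 SD, with a reading above zero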;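 also: signal is the median channel fluorescence of bead-bound GFP antibody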); settings: Protein G beads, DSG3-Fc, scFv-GFP binding, at 10 µM, stronger effect = lower value
[14] = tested on: Botulinum neurotoxin type F light chain protease (Clostridium botulinum); assay: Botulinum neurotoxin type F light chain protease inhibition, multiplex microsphere flow cytometry, validation set (AID 588459); settings: multiplex microsphere protease substrate cleavage assay, at 10 µM, stronger effect = higher value
[15] = target: Botulinum neurotoxin type A (Clostridium botulinum) (UniProt P0DPI0); assay: BoNT/A light chain protease inhibitors, biochemical, multiplex microsphere flow cytometry, validation set (AID 588460); settings: at 10 µM, stronger effect = higher value
[16] = target: Lethal factor (Bacillus anthracis) (UniProt P15917); assay: Lethal factor protease inhibitors, Bacillus anthracis, multiplex microsphere cleavage assay, validation set (AID 588461); settings: flow cytometry, at 10 µM, stronger effect = higher value
[17] = inhibitors of fungal efflux pumps CDR1, CDR2, MDR1, pilot screen, validation compound set, multiplex, phenotypic (AID 588506;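 active = efflux inhibition above 0.42, the validation set average plus 4 SD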;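 also: Nile Red retained in cells so higher fluorescence means more efflux inhibition; 0 = negative control wells and 1 = enniatin B 25 µM full block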); settings: S. cerevisiae pump-expressing triplex, Nile Red efflux flow cytometry; at 10 µM; stronger effect = higher value
[18] = target: ATP-binding cassette sub-family B member 6 (Homo sapiens) (UniProt Q9NP58); assay: ABCB6 transporter inhibitors, pilot screen, K562-ABCB6 cells, flow cytometry, validation set (AID 588550;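 active = inhibition above the screen-wide mean plus 3 SD, about 51%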;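 also: 0% = DMSO wells and 100% = benzethonium chloride 70 µM positive control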); settings: K562-ABCB6 porphyrin accumulation, 1 h, at 10 µM, stronger effect = higher value
[19] = promoters of myeloid differentiation in arrested cells, primary screen, cell-based, GFP/MAC1 double positive, flow cytometry, validation set (AID 588685;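 active = differentiation response of at least 50%, scaled between solvent and reference control, from cells with both markers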;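 also: compound exposure lasts four days before antibody staining and flow analysis; 0% = DMSO wells and 100% = 5 µM fulvestrant positive control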); settings: ER-HoxA9 marrow cells, stronger effect = higher value

Beta-2 adrenergic receptor (Homo sapiens), sequence (P07550 whole entry, looked up): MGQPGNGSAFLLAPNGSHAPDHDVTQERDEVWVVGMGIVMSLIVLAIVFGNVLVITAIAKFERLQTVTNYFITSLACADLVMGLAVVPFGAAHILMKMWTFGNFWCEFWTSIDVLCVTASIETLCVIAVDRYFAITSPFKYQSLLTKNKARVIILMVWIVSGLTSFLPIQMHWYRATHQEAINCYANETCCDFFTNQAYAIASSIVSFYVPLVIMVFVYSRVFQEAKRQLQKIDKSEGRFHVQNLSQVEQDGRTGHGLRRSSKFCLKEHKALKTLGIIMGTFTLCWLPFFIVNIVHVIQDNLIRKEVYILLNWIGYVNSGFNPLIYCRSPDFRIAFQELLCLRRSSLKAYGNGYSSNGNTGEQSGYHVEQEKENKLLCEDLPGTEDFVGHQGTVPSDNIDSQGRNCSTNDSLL
ATP-binding cassette sub-family B member 6 (Homo sapiens), sequence (Q9NP58 whole entry, looked up): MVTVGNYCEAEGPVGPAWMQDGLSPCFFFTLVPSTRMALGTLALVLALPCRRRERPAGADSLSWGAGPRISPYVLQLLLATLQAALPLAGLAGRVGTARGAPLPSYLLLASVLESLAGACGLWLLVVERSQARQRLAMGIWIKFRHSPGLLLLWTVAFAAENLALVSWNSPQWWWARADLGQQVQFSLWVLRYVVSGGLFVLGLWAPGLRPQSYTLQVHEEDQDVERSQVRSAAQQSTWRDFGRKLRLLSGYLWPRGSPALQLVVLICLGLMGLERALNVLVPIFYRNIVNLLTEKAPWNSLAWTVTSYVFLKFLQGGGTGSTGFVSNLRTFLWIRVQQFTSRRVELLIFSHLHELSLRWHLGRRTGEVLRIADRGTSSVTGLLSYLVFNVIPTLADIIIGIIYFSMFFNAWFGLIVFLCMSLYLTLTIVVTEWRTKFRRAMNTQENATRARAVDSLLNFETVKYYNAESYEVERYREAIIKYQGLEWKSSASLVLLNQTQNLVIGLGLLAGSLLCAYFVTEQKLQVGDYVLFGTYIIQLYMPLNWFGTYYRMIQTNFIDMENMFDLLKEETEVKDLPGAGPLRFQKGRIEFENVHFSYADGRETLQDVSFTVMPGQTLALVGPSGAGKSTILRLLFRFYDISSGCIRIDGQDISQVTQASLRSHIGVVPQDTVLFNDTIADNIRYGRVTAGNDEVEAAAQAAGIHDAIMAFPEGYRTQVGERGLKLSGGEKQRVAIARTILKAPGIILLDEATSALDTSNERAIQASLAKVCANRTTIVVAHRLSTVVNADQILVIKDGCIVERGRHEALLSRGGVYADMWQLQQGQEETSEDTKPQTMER
Beta-adrenergic receptor kinase 1 (Homo sapiens), sequence (P25098 whole entry, looked up): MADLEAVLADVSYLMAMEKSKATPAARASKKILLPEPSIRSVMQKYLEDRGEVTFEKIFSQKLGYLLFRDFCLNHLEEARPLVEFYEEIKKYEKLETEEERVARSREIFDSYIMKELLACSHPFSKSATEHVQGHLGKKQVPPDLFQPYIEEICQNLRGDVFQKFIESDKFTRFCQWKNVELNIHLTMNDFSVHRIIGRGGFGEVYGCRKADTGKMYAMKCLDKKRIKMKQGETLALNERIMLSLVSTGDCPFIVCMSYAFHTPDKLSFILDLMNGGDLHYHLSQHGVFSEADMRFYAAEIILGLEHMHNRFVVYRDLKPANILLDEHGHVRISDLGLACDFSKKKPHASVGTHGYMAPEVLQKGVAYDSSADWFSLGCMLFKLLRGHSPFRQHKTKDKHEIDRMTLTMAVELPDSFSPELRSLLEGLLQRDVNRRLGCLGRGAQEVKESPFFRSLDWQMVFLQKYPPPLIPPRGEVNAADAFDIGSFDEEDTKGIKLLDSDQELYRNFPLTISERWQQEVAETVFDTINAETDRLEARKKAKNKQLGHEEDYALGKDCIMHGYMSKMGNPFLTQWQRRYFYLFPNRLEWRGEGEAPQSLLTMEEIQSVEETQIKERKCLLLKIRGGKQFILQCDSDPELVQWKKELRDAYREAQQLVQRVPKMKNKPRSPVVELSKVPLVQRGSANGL
Lethal factor (Bacillus anthracis), sequence (P15917 whole entry, looked up): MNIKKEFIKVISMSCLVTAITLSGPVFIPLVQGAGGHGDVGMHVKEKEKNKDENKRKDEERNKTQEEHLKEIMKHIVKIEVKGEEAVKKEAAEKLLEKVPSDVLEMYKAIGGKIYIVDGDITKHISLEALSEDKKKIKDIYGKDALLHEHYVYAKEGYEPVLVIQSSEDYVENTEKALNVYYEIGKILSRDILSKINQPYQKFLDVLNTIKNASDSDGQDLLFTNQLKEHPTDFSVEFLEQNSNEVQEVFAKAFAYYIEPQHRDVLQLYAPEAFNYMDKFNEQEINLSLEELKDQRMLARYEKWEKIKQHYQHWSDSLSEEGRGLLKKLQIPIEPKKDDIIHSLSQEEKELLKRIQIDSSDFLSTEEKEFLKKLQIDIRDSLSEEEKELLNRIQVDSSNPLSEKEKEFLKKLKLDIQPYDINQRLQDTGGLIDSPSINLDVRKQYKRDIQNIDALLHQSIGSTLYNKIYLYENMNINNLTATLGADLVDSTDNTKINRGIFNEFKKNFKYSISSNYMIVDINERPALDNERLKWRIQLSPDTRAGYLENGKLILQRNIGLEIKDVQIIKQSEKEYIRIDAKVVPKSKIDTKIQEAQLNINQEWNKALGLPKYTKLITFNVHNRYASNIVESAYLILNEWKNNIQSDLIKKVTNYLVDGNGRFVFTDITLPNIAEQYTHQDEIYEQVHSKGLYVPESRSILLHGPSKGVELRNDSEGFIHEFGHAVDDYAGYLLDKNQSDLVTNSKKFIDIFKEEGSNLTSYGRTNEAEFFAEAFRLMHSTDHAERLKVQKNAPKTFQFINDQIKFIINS
Integrin beta-1 (Homo sapiens) + Integrin alpha-4 (Homo sapiens), sequence (P05556 whole entry, looked up): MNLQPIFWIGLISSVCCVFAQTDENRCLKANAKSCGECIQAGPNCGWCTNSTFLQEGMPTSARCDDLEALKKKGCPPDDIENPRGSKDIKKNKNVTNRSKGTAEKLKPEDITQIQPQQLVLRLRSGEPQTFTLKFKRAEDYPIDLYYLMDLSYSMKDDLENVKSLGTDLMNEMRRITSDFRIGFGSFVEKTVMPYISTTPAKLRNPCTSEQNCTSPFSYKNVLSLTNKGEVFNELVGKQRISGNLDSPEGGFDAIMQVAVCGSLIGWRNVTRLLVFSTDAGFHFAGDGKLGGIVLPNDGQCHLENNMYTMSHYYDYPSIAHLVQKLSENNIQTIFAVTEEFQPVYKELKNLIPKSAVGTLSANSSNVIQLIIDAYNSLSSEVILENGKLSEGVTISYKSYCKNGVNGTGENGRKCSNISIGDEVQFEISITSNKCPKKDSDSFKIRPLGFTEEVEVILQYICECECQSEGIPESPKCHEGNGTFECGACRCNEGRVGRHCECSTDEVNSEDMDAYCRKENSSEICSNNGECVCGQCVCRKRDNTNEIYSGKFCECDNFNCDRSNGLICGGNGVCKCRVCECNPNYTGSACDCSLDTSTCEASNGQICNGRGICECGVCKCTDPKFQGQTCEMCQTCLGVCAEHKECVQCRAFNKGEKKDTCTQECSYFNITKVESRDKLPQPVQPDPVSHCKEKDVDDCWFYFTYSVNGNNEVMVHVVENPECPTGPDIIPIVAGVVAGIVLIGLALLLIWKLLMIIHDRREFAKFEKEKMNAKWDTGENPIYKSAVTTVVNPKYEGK
Integrin beta-1 (Homo sapiens) + Integrin alpha-4 (Homo sapiens), sequence (P13612 whole entry, looked up): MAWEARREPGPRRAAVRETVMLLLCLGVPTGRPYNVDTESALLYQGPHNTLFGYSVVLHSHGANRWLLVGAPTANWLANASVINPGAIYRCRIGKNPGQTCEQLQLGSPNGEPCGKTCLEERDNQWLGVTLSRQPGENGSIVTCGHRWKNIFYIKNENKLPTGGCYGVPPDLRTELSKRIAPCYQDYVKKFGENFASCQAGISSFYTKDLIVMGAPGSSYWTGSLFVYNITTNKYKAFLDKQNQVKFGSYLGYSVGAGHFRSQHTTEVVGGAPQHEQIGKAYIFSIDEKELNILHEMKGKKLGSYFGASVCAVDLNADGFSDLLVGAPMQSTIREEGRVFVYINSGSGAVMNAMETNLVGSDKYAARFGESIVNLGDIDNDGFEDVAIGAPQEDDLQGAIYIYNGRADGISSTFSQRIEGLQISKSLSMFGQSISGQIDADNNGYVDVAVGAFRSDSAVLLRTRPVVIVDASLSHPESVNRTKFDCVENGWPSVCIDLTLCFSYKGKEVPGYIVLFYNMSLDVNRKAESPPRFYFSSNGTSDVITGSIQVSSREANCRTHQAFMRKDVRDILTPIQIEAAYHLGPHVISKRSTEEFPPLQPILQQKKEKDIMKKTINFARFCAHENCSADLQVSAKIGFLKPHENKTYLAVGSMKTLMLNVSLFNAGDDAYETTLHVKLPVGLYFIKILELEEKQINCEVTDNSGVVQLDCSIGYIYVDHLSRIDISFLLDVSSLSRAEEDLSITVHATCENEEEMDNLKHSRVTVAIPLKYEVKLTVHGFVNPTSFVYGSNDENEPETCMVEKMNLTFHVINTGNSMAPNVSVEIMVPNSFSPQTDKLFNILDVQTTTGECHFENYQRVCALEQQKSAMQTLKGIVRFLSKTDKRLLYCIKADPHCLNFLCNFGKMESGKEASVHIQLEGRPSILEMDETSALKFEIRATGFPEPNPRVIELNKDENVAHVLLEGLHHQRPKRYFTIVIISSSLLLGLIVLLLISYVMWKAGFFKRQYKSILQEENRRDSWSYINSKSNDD

O=Cc1cn(Cc2ccc(F)cc2)c2ccccc12
60.5%: double positive events [6]
active: differentiation response [19] 93.6%
inactive: percent of DMSO control GFP [1] 97.8% | GFP response vs DMSO [2] 113% | percent response of DMSO control [3] 90.1% | GFP response vs DMSO [4] 129% | GFP response, % of DMSO [5] 102% | vesicle binding response [6] 173% | inhibition [7] 2.3% | superoxide response (% of plate) [8] 99.1% | aptamer binding inhibition [9] 1% | response [10] 14.3% | inhibition [11] 49.4% | response [12] -7.85% | binding (% of control) [13] 97.2% | inhibition [14] 8.3% | inhibition [15] 3.1% | inhibition [16] 3.2% | efflux inhibition (fraction of control) [17] 0.12 | inhibition [18] 2%

CN1C[C@H](CNC(=O)OCc2ccccc2)C[C@@H]2c3cccc4c3c(cn4C)C[C@H]21
63.3%: double positive events [6]
inactive: percent of DMSO control GFP [1] 103% | GFP response vs DMSO [2] 101% | percent response of DMSO control [3] 99% | GFP response vs DMSO [4] 104% | GFP response, % of DMSO [5] 108% | vesicle binding response [6] 365% | inhibition [7] -34.3% | superoxide response (% of plate) [8] 125% | aptamer binding inhibition [9] -1% | response [10] 13.7% | inhibition [11] -6.87% | response [12] -0.08% | binding (% of control) [13] 110% | inhibition [14] -0.5% | inhibition [15] 1.5% | inhibition [16] -7.6% | efflux inhibition (fraction of control) [17] 0.04 | inhibition [18] -29% | differentiation response [19] -6.96%

C[N+]1(C)CCc2cc3c(cc2[C@H]1[C@@H]1OC(=O)c2c1ccc1c2OCO1)OCO3
55.1% (active) and -7.04% (inactive): inhibition [11]
60.5% and 65.5%: double positive events [6]
inactive: percent of DMSO control GFP [1] 105% and 102% | GFP response vs DMSO [2] 102% and 108% | percent response of DMSO control [3] 104% and 93.1% | GFP response vs DMSO [4] 98% and 90.1% | GFP response, % of DMSO [5] 100% and 93.4% | vesicle binding response [6] 128% and 1190% | inhibition [7] 5.61% and 11% | superoxide response (% of plate) [8] 93.4% and 102% | aptamer binding inhibition [9] -1% and 5% | response [10] -0.95% and -3.71% | response [12] -7.78% and 0.91% | binding (% of control) [13] 101% and 97.9% | inhibition [14] -0.6% and -2.3% | inhibition [15] -1% and -0.6% | inhibition [16] 1% and -2.4% | efflux inhibition (fraction of control) [17] 0.115 and -0.1 | inhibition [18] 24% and -3% | differentiation response [19] -10.4% and 1.22%
